Screens (PubChem)
ssDAF-12 act – S. stercoralis DAF-12 activation, primary screen; HEK293 ssDAF-12/GRIP1 lit1-tk-luc reporter, luminescence; % of 3 µM dafachronic acid response; activation, % at 6.8 µM; 370,000 compounds, 1% hits; AID 652126;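 active = activation above the mean over all tested compounds plus 3 SD, cut at about 0.9% in these data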
DAX1 inh-1 – inhibits human nuclear receptor DAX1 | P51843 | HEK293 Gal4-DAX1 luciferase reporter, luminescence | inhibition, % at 6.75 µM | 340,000 compounds, 0.99% hits;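 active = inhibition above the mean over all tested compounds plus 3 SD, cut at about 4.2% in these data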;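 note: inhibition shows as a rise in luminescence from relieved DAX1 repression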
Target sequence (P51843 207-470 limits assumed): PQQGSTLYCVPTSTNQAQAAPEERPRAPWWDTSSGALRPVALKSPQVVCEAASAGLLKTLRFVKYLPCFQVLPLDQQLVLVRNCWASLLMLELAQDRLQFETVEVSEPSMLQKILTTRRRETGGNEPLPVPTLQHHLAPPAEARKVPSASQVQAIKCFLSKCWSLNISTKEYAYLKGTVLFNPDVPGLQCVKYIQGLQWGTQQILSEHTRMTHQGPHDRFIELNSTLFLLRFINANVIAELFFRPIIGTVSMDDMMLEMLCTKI
hcDAF-12 act – activators of H. contortus DAF-12 nuclear receptor; HEK293 hcDAF-12 lit1-tk-luc reporter, luminescence; 0% DMSO, 100% Δ7-dafachronic acid; activation, % at 6.8 µM; 370,000 compounds, 1.4% hits; AID 652067;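 active = activation above the mean of all tested compounds plus 3 SD, cut at about 5.5% in these data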
DAX1 inh-2 – inhibitors of DAX1 repression of SF-1 activated StAR promoter; HEK293T StAR-luciferase reporter, SF-1/DAX-1 repression relief; inhibition, % at 6.8 µM; 370,000 compounds, 1.1% hits; AID 652010;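 active = inhibition above the mean over all tested compounds plus 3 SD, cut at about 3.6% in these data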;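 note: higher inhibition means more luminescence from relief of DAX-1 repression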
hgDAF-12 ag – agonists of H. glycines DAF-12 nuclear receptor; HEK293 GAL4-hgDAF12 UAS-luciferase reporter, agonist luminescence; normalized to butyrate control; 370,000 compounds, 1.8% hits; activation, % at 6.8 µM; AID 687014;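 active = activation above a cutoff set at the mean of all screened compounds plus 3 SD, cut at about 10% in these data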
LXR ag – LXR-beta agonism as hcDAF-12 counter-screen; 3,400 tested, under 10 active; shares compounds with hcDAF-12 act; activation, % at 6.8 µM; HEK293 Gal4-LXR tk-luc reporter, luminescence, 24 h; normalized: DMSO 0%, positive control 100%;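 active = mean percent activation of the reporter above a cutoff set as the average over tested compounds plus their standard deviation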
hcDAF12 ag – confirmation of H. contortus DAF-12 agonists; shares compounds with hcDAF-12 act; HEK293 hcDAF-12 lit1-tk-luc reporter, luminescence; % of Δ7-dafachronic acid response; activation, % at 6.8 µM; 3,400 compounds, 61% hits;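 active = mean activation across triplicate tests above the threshold derived from the earlier primary screen, cut at about 5.5% in these data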
Of the large screens only hits and unclear results are named; the others gave an inactive call (follow-up assays come after a bar, where shown). This is a sample that favours compounds with a hit; in the whole collection about 4.1% have one here.

Cc1ccc2cc(/C=N/Nc3nc4ccccc4[nH]3)c(Cl)nc2c1	ssDAF-12 act 0.9, hcDAF-12 act 13, hgDAF-12 ag 11 | LXR ag inactive | hcDAF12 ag 15
O=C1C2C3C=CC(C3)C2C(=O)N1c1ccccc1OS(=O)(=O)c1ccccc1 (centres undefined)	none
CC(=O)Nc1ccc2c(c1)OCO2	none
O=C(NC1CCCCN(Cc2cccc(Cl)c2)C1=O)c1ccc(F)cc1 (centres undefined)	none (no result: DAX1 inh-1)
Cc1ccc(NCc2nc3ccccc3n2C)c(C)c1	hcDAF-12 act 12, DAX1 inh-2 3.7, hgDAF-12 ag 12 | LXR ag inactive | hcDAF12 ag 11
Oc1ccc(-c2nc3ccccc3s2)c(O)c1	none
COc1cc(C#Cc2c(C=O)n(C)c3ccccc23)cc(OC)c1	hcDAF-12 act 6.9 | LXR ag inactive | hcDAF12 ag inactive
Nc1nn(-c2ccccc2)c(N)c1N=Nc1ccccc1F	ssDAF-12 act 2.1, hcDAF-12 act 10, hgDAF-12 ag 18 | LXR ag inactive | hcDAF12 ag 8.8
COc1cccc(N2CC(C(=O)Nc3nnc(SCC(=O)Nc4ccc(NC(C)=O)cc4)s3)CC2=O)c1 (centres undefined)	none
COc1cccc(NC(=O)Cn2cc3c(n2)CCCCC3)c1	none
CCCCCCCCN1C(=O)[C@@H](CC(=O)NCCCOCCCC)C[C@@]2(C(=O)OC)C1=C[C@H](C(C)(C)C)O[C@@H]2C	none (no result: DAX1 inh-1)
CCc1ccc(-c2cn(C3CCCCC3)c(=S)[nH]2)cc1	hcDAF-12 act 11 | LXR ag inactive | hcDAF12 ag inactive
N=c1oc2ccccc2cc1-c1nc2ccccc2c(=O)[nH]1	hcDAF-12 act 8.3 | LXR ag inactive | hcDAF12 ag inactive
CCOC(=O)c1c(C)oc2c1c(CN1CCN(C(=O)OCC)CC1)c(O)c1ccccc12	hcDAF-12 act 8.6, hgDAF-12 ag 13 | LXR ag inactive | hcDAF12 ag inactive
Clc1ccccc1C1SCC2Nc3ccccc3CN21 (centres undefined)	hcDAF-12 act 7.1 | LXR ag inactive | hcDAF12 ag 7.1
CC(=O)Nc1ccc2c(c1)C(=Nc1ccccc1)c1ccccc1-2	none
Cc1cc(C)n(C(=O)c2c([N+](=O)[O-])c(C)nn2C)n1	none
C/C(=N\NC(=O)c1nn(C)cc1Cl)c1ccncc1	none
O=C(O)c1ccc(S(=O)(=O)NN=Cc2c[nH]c3ccccc23)cc1	none
Cc1ccccc1NCC(=O)N/N=C/c1ccc[nH]1	none (no result: DAX1 inh-1, DAX1 inh-2)
CCC[C@H]1[C@@H](N(C)Cc2cccs2)CC[C@@]23CCCN2C(=O)CCC[C@@H]13	none (no result: DAX1 inh-1, DAX1 inh-2)
CCOC(=O)c1cc2nc(-c3ccccc3)cc(C)n2n1	none
CCn1c(COc2cccc3cccnc23)nnc1SCC(=O)OC	none
Nc1c(-c2ccccc2)n[nH]c1-c1ccccc1	hcDAF-12 act 7.0 | LXR ag inactive | hcDAF12 ag 7.7
O=C(Nc1ccc2ccccc2c1)c1ccccc1O	ssDAF-12 act 1.0, hcDAF-12 act 7.8 | LXR ag inactive | hcDAF12 ag 20
CN(C)c1oc(/C=C/c2ccccc2)nc1C#N	hcDAF-12 act 6.7 | LXR ag inactive | hcDAF12 ag inactive
O=C(Nc1ncccn1)c1cccc(F)c1	hcDAF-12 act 7.0 | LXR ag inactive | hcDAF12 ag inactive
Cn1c(CNc2ccc(Cl)cc2)nc2ccccc21	ssDAF-12 act 2.9, hcDAF-12 act 16, DAX1 inh-2 4.3, hgDAF-12 ag 13 | LXR ag inactive | hcDAF12 ag 11
COc1ccc(Cl)cc1C(=O)Nc1ccc2c(c1)OCO2	ssDAF-12 act 1.5, hcDAF-12 act 7.3 | LXR ag inactive | hcDAF12 ag 10
Cc1ccc(-c2csc3nc(-c4ccncc4)[nH]c(=O)c23)cc1	none
CC(=O)N(/N=C1/C(=O)Nc2ccccc21)c1ccccc1	ssDAF-12 act 1.2, hcDAF-12 act 12 | LXR ag inactive | hcDAF12 ag 10
CCn1c(=NC(=O)c2ccco2)sc2cccc(F)c21	hcDAF-12 act 12, hgDAF-12 ag 13 | LXR ag inactive | hcDAF12 ag 8.4
Cc1nc2cc(NC(=O)CCS(=O)(=O)c3ccccc3)ccc2s1	hcDAF-12 act 7.8, DAX1 inh-2 4.0, hgDAF-12 ag 12 | LXR ag inactive | hcDAF12 ag inactive
COc1ccc(C[N+]2=C(N)N[C@@]3(C=C(C)Cn4c(=O)n(-c5ccccc5)c(=O)n43)C2)c(OC)c1	none (no result: DAX1 inh-1)
O=C(NCc1cccc(Cl)c1)c1ccc(-c2cccnc2)c2ccoc12	none (no result: DAX1 inh-1)
COc1ccc(C(=O)NNC(=O)c2cc3ccccc3cc2O)cc1	none
Cc1ccc(NCC(=O)N/N=C/c2cc3ccccc3nc2Cl)cc1	ssDAF-12 act 2.0, hcDAF-12 act 7.6, hgDAF-12 ag 14 | LXR ag inactive | hcDAF12 ag 5.6
COc1cc(O)c2c(=O)c(-c3ccc(O[C@@H]4O[C@H](CO)[C@@H](O)[C@H](O)[C@H]4O)cc3)coc2c1	hcDAF-12 act 7.2, hgDAF-12 ag 12 | LXR ag inactive | hcDAF12 ag inactive
O=C(COc1ccccc1)Nc1nccs1	none
O=C(NC(=S)Nc1cccnc1Cl)c1ccc(Cl)cc1	ssDAF-12 act 1.1, hcDAF-12 act 10, hgDAF-12 ag 15 | LXR ag inactive | hcDAF12 ag 15
COC(=O)[C@]12C[C@H](CC(=O)NCCCCc3ccccc3)C(=O)N(Cc3ccco3)C1=C[C@H](C(C)C)O[C@@H]2C1CC1	none (no result: DAX1 inh-1)
CC1=NN(C(N)=S)C(=O)C1N=Nc1ccc(C)cc1C (centres undefined)	ssDAF-12 act 1.2, hcDAF-12 act 12, hgDAF-12 ag 11 (no result: DAX1 inh-1) | LXR ag inactive | hcDAF12 ag 13
Cc1ccc(-c2nc(NCCN3CCOCC3)c3ccccc3n2)cc1	hcDAF-12 act 6.8, hgDAF-12 ag 11 | LXR ag inactive | hcDAF12 ag 6.4
CCCc1cc(=O)n2[nH]c(-c3cccc(Br)c3)cc2n1	DAX1 inh-1 5.6, hcDAF-12 act 7.7 | LXR ag inactive | hcDAF12 ag 7.3
O=C(Cn1nnc(-c2cccs2)n1)N1CCOCC1	none
COc1cc(F)c(S(=O)(=O)N2CCCN(S(=O)(=O)c3cccc(N)c3)CC2)c(F)c1	none (no result: DAX1 inh-1, DAX1 inh-2)
O=C(COC(=O)c1cccc(S(=O)(=O)N2CCc3ccccc32)c1)Nc1ncc(Cl)cc1Cl	hcDAF-12 act 6.8 | LXR ag inactive | hcDAF12 ag inactive
O=C(Cn1nc(C(=O)O)c2ccccc2c1=O)c1c[nH]c2ccccc12	hcDAF-12 act 7.3 | LXR ag inactive | hcDAF12 ag inactive
